# Data published in PubChem BioAssay AID999 (SRMLSC, 2007).
# A number with no mark means an inactive call.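 Rule for the calls: active = viability at or below 21.59%, 3 SD under the median of tested compounds; inactive = the rest.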
# Experiment: growth suppression of PTEN-null HCT116 cells, cell-based, validation, diverse DP compound set (AID 999);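 note: 100% = median luminescence of untreated cell control wells and 0% = no signal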
# Settings: CellTiter-Glo, 60 h, at 10 µM, stronger effect = lower value
row,SMILES,viability
1,CCn1cc(C(=O)O)c(=O)c2ccc(C)nc21,98.4%
2,CC(C)C[C@H]1C(=O)N2CCC[C@H]2[C@]2(O)O[C@](NC(=O)[C@@H]3C=C4c5cccc6[nH]c(Br)c(c56)C[C@H]4N(C)C3)(C(C)C)C(=O)N12,76.4%
3,CC(C)CC(=O)N[C@H](C(=O)N[C@H](C(=O)N[C@@H](CC(C)C)[C@@H](O)CC(=O)N[C@@H](C)C(=O)N[C@@H](CC(C)C)[C@@H](O)CC(=O)O)C(C)C)C(C)C,98.2%
4,O=c1c(-c2ccc(O)cc2)coc2cc(O)cc(O)c12,87.8%
5,COc1ccc2cc([C@H](C)C(=O)O)ccc2c1,85.6%
